From PubChem BioAssay
Shown are actives, neighbours in structure and some others; about 19% of the full set was active somewhere.
HT1080 IDH1KD tx: qHTS for induction of synthetic lethality in tumor cells producing 2HG: qHTS for the HT-1080-IDH1KD cell line | AID 686971, 2013 | actives 2% (n = 360,000) | Potency, µM (doses to about 46.1 µM), for the others: at the top dose activity, negative = toxicity, most hits filed as cytotoxic | HT-1080 IDH1 knockdown viability, ATP luminescence, 48 h;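 further: potency means the concentration at half of the fitted maximal effect; 0% = DMSO wells and -100% = cell-free medium wells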
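Using the IDH1-knockdown HT-1080 line run in the same batch and compound series as the NT line, viability after 48 h at 37 °C was determined by CellTiter-Glo luminescence and expressed as % activity.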
TDP1 cell noCPT: qHTS for Inhibitors of human tyrosyl-DNA phosphodiesterase 1 (TDP1): qHTS in cells in absence of CPT | Potency, µM (highest dose often 46.2 µM), for inactives: at the top dose activity change, negative = growth inhibition, hits mostly inhibitors | actives 15% (n = 420,000) | DT40 Tdp1-/- hTDP1 cells, no CPT, ATP luminescence, 48 h | AID 686978, 2013; further: potency means the concentration at half of the fitted maximal effect; nearly all actives have a fitted effect of over 55% in size
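Growth of hTDP1-complemented DT40 Tdp1-knockout cells is measured by ATP luminescence after at least 48 hr compound exposure at 37 °C, with DMSO substituting for the 20 nM CPT used in the parallel screen.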
ELG1 repair inh: qHTS screen for small molecules that inhibit ELG1-dependent DNA repair in human embryonic kidney (HEK293T) cells expressing luciferase-tagged ELG1; HEK293T ELG1-luciferase reporter, luminescence, 16 h; DNA damage induced by 5-fluorouridine; Potency, µM (highest dose often 46.1 µM), inactives show at the highest dose activity change, negative = inhibition, usual class: inhibitors; actives 2.3% (n = 330,000); AID 504467, 2011; further: potency means the concentration at half of the fitted maximal effect; nearly all actives have a fitted effect of over 55% in size
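Cells (2,000 per well) received 5-fluorouridine plus test compound or DMSO and were incubated 16 hr at 37 °C, 5% CO2. Luciferase activity was read by luminescence 30 min after ONE-Glo addition; signal suppression marked inhibition of damage-induced ELG1 function.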
IL-1B inflam inh: qHTS for Inhibitors of Inflammasome Signaling: IL-1-beta AlphaLISA Primary Screen; THP-1 LPS/ATP IL-1B secretion, AlphaLISA, 16 h; hits give low values; activity change, % at 57.5 µM; actives 4.7% (n = 360,000); AID 743279, 2014; in the data active means activity change below about -50%; inconclusive means mostly about -30% to -49%
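Secreted IL-1B measured by AlphaLISA bead assay after 16 h compound exposure of THP-1 cells; compounds (final up to 57.5 uM) added 1 h before LPS (250 ng/mL) and ATP (1.25 mM) stimulation; lower signal means less secretion.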
HT1080-NT tox: qHTS for induction of synthetic lethality in tumor cells producing 2HG: qHTS for the HT-1080-NT fibrosarcoma cell line | HT-1080-NT fibrosarcoma viability, CellTiter-Glo ATP luminescence, 48 h | Potency, µM (titrated, usually from 46.1 µM), inactives show at the top dose activity, negative = less viability, usual class: cytotoxic | actives 1.6% (n = 360,000) | AID 686970, 2013;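 further: NT is the 2HG producing partner of a matched IDH1 knockdown line; potency means the concentration at half of the fitted maximal effect; 0% = DMSO-treated cells and -100% = media-only wells without cells; nearly all actives have a fitted effect of over 55% in size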
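Compounds were tested in concentration-response format on HT-1080-NT cells for 48 hours at 37 degrees C. Cell viability came from CellTiter-Glo luminescence; curves were classified by r2, response magnitude and activity.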
DT40 TDP1 CPT: qHTS for Inhibitors of human tyrosyl-DNA phosphodiesterase 1 (TDP1): qHTS in cells in presence of CPT. chicken DT40 Tdp1-/-;hTDP1 cells + 20 nM CPT, ATP luminescence, 48 h. Potency, µM (top dose mostly 46.2 µM), for inactives: at the top dose activity change, negative = growth inhibition, usual class: inhibitors. actives 12% (n = 420,000); further: potency means the concentration at half of the fitted maximal effect; nearly all actives have a fitted effect of over 55% in size
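Chicken DT40 Tdp1-/- cells stably complemented with human TDP1 were seeded at 400 cells/well in medium containing 20 nM camptothecin, exposed to pin-transferred compounds, and grown at 37 °C for at least 48 hr. Viability was read as ATP luminescence.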
* = called active by the depositor; u = inconclusive; x = no result given. Unless noted, the call rests on the fitted dose curve; in most records, active means well fitted curve in the direction sought with a large enough effect; inconclusive means small, poorly fitted or top-dose-only effect, or another doubt; inactive means no such curve, though single readings can be large; an effect the other way counts as inactive or inconclusive. Unless noted, on the % scale 0 is the no-effect control and ±100 the full control effect.

SMILES | HT1080 IDH1KD tx | TDP1 cell noCPT | ELG1 repair inh | IL-1B inflam inh | HT1080-NT tox | DT40 TDP1 CPT
Cc1ccc(/C=N/Nc2nc3ccccc3[nH]2)s1 | -6.6% | u | u | -107.8* | 1.5% | 14.6µM*
CCOC(=O)c1c(-c2ccccc2)csc1NC(=O)CSc1nnnn1C | 11.2µM* | u | 4.11µM* | -8.1 | u | 17.8µM*
Cc1ccc(C)c(S(=O)(=O)N2CCCCC2CCNC(=O)C(=O)NCc2ccccc2)c1 (stereo unspecified) | u | 18.4µM* | u | -19.1 | u | 23.1µM*
Cc1ccc(CNC(=O)c2ccc3c(=O)n(-c4ccccc4)c(=O)[nH]c3c2)cc1 | x | -5.1% | x | x | x | 1.9%
CCCCCCCOc1ccc(C2CC(=O)N(C)C2=O)cc1 (stereo unspecified) | -19.4% | u | 26.8% | -75.6* | -8.7% | -2.2%
COc1ccc(CC(=O)Nc2sc3c(c2C(=O)Nc2ccccc2)CCCCC3)cc1 | x | u | x | x | x | -68.5%
C[C@@H](Cc1ccccc1)Nc1ncnc2c1ncn2[C@@H]1O[C@H](CO)[C@@H](O)[C@H]1O | x | -28.9% | x | x | x | 4.1%
COc1ccc(-c2nc(N/N=C(\C)c3ccc(O)cc3)c3ccccc3n2)cc1 | u | 7.31µM* | u | -8.2 | u | 20.6µM*
CCC(Oc1ccccc1)C(=O)N1CCN(Cc2cc(=O)n3nc(-c4cccc(C)c4)sc3n2)CC1 (stereo unspecified) | x | 23.1µM* | x | x | x | u
CCNC(=O)CC1C(=O)N(c2ccc(F)cc2)C(=O)N1CCc1ccc(OC)cc1 (stereo unspecified) | 0.2% | -28.7% | -1.2% | 2.3 | 28.5% | -1.7%
CCS(=O)(=O)N1Cc2ccccc2CC1C(=O)Nc1cccc(S(=O)(=O)N(C)C)c1 (stereo unspecified) | -1.3% | -1.8% | 0.9% | 2.3 | -1.8% | u
CCn1cc2nc(SCC(=O)Nc3ccc(OC)c(OC)c3)n(Cc3ccc(Cl)cc3)c(=O)c2n1 | x | u | x | x | x | 18.4µM*
Cc1ccc(C(=O)CSc2nc3ccccc3c(=O)[nH]2)cc1 | 2.0% | 8.2µM* | u | 0.0 | 2.4% | 5.8µM*
CCOc1ccc(C(=O)Nc2ccc3oc(-c4ccc(C)cc4C)nc3c2)cc1Br | x | 13µM* | x | x | x | u
COc1ccccc1C(=O)NCC(=O)N/N=C/c1ccncc1 | 19.7% | -12.6% | 0.8% | 10.2 | 14.9% | -6.5%
Cn1c(=O)c2c(c3ccccc31)OC(=O)CC2c1cccc(F)c1 (stereo unspecified) | x | -5.9% | x | x | x | 1.7%
Brc1ccc(CNCCCSc2ncccn2)cc1 | -13.4% | 16.4µM* | -4.9% | -0.8 | -13.4% | 14.6µM*
Cc1cccc2c(C(=O)N3CCN(c4ccccc4)CC3)cc(-c3ccncc3)nc12 | 1.3µM* | 2.91µM* | -18.2% | 5.6 | 1.3µM* | 2.59µM*
O=C(Nc1cccc(C(=O)O)c1)Nc1ccc2c(c1)OCO2 | 1.5% | -16.9% | 2.59µM* | -12.7 | -8.0% | -13.6%
CCCCNC(=O)C(CC)Sc1nc2ccccc2c(=O)n1CCc1ccc(OC)c(OC)c1 (stereo unspecified) | x | 8.2µM* | x | x | x | 8.2µM*
COc1ccc(C2=NN(C(=O)CCC(=O)O)C(c3ccccc3)C2)cc1 (stereo unspecified) | -0.7% | 14.8% | -4.5% | 11.7 | 7.7% | -4.0%
N#Cc1c(N)[nH]c2ccc(Sc3ccccc3)cc12 | 7.31µM* | 0.731µM* | x | -7.5 | 3.26µM* | 0.731µM*
Cc1cccc(C)c1NC(=O)c1sc(-n2nc(C)c(Cc3ccc4c(c3)OCO4)c2C)nc1C | x | -20.9% | x | x | x | -10.6%
Cn1c(Oc2ccc(Cl)cc2)nc2c1c(=O)n(Cc1ccc(F)cc1)c(=O)n2C | x | -26.5% | x | x | x | -1.8%
CCOC(=O)[C@]12CCCC=C1N(Cc1ccc(Cl)cc1Cl)C(=O)[C@H](CC(=O)NCCC(C)C)C2 | u | 20.6µM* | x | u | u | u
SMILES | HT1080 IDH1KD tx | TDP1 cell noCPT | ELG1 repair inh | IL-1B inflam inh | HT1080-NT tox | DT40 TDP1 CPT
COc1ccc(N2CCN(CC(=O)Nc3ccccc3C(=O)NC(C)c3ccccc3)CC2)cc1 (stereo unspecified) | -5.3% | 20.6µM* | x | -28.2 | -0.7% | u
CN(CC(=O)Nc1ccccc1Br)C(=O)c1ccccc1OCc1ccc(Cl)cc1 | -8.9% | 18.4µM* | x | -58.6* | -1.9% | u
COc1ccc(Cl)cc1NC(=O)CN(C)CC(=O)NCc1cccs1 | -2.1% | u | -2.3% | -11.8 | 0.5% | u
COc1ccc(CCn2c(SCC(=O)Nc3cc(C)on3)nc3ccsc3c2=O)cc1OC | u | u | 10.3µM* | -5.4 | -24.4% | u
COc1cccc(CN(C(=O)c2ccc(C(C)(C)C)cc2)C2CCS(=O)(=O)C2)c1 (stereo unspecified) | x | -35.4% | x | x | x | u
CN(CC(=O)NCCc1ccc(S(N)(=O)=O)cc1)S(=O)(=O)/C=C/c1ccccc1 | -13.1% | -17.0% | 1.6% | 33.5 | -5.6% | -20.9%
CCOc1ccc(C(=O)COC(=O)Cn2[nH]c(=O)c3ccccc3c2=O)cc1 | 7.8% | -2.9% | x | 8.0 | 4.7% | 2.4%
Cc1ccc(CNC(=O)C2CCN(S(=O)(=O)c3ccc4c(c3)CC(C)N4C(=O)C3CCC3)CC2)o1 (stereo unspecified) | -9.3% | 29.1µM* | -27.6% | -25.6 | -22.3% | u
COc1ccc(-c2nn(-c3ccccc3)cc2C(=O)N(C)CC(=O)Nc2ccccc2Br)cc1 | -5.5% | u | x | u | -8.0% | 23.1µM*
CN(C)c1ccc(CN(Cc2ccco2)C(=O)c2ccc(C(C)(C)C)cc2)cc1 | x | 20.6µM* | x | x | x | 16.4µM*
CC[C@]12c3[nH]c4ccc(Cl)cc4c3CCN1C(=O)[C@@H](CC(=O)NCCC1=CCCCC1)C[C@@H]2C(=O)N1CCN(C(=O)c2ccco2)CC1 | u | u | 16.4µM* | -22.7 | u | 20.6µM*
Cc1oc2ccc(O)c(CN3CCN(C)CC3)c2c1C(=O)Nc1cccc(Cl)c1C | x | 18.4µM* | x | x | x | 8.2µM*
O=C(Oc1ccccc1)N1CCC[C@@]2(CCN(c3ncccn3)C2)C1 | x | -0.5% | x | x | x | 13.9%
